Screening data (PubChem)
CHX counter = affects cycloheximide protein synthesis inhibition readout, counter-screen. cell reporter, cycloheximide protein synthesis inhibition counterscreen. max response, %. actives 12% (n = 300,000). AID 2314; in the data active = max response mostly above about 13%, no sharp cut-off; inactive = mostly below about 14%; note: read at 38.3 µM for the half of the compounds with a filed dose; 0% is about no effect
SARS PLP yeast = inhibitors of SARS-CoV papain-like protease in yeast; Potency, µM (highest dose often 32.9 µM), for the others: at the highest dose activity, positive = growth rescue, usual class: activators; S. cerevisiae expressing SARS-CoV PLpro, growth rescue; actives 0.19% (n = 330,000); calls by dose curve; note: potency is the fitted concentration of half-maximal effect; 0% is about no effect; nearly all actives have a fitted effect of over 55% in size
NS1 inh = inhibitors of influenza NS1 protein function; AID 2326; actives 0.4% (n = 270,000); Potency, µM (titrated, usually from 46.1 µM), for the others: at the highest dose activity, positive = more growth; calls by dose curve; note: potency is the fitted concentration of half-maximal effect; actives are rising curves; nearly all actives have a fitted effect of over 50% in size
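Read-out: OD600 growth recovery of NS1-expressing budding yeast. Cells grown overnight at 30C in -URA glucose medium, washed, resuspended and diluted 1:100 in 2% galactose assay medium, pH 6.0. Same strain lacking NS1 served as positive control.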
Pf growth 48h = inhibits P. falciparum growth in the first generation, 48 h | P. falciparum luciferase growth in erythrocytes, 48 h | actives 5.9% (n = 310,000) | AID 504832 | Potency, µM (highest dose often 28.7 µM), for inactives: at the top dose activity change, negative = inhibition, most hits filed as inhibitors; note: potency is the fitted concentration of half-maximal effect; % is set by controls: 0 for no effect and ±100 for the full control effect
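Parasite viability was followed by luminescence of a genomically integrated firefly luciferase. Cultures held 0.1% parasitemia at 2% hematocrit (final), incubated under 5% CO2 at 37 C.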
Shiga inhibitor = Shiga toxin inhibition; Vero cells, Shiga toxin protein synthesis inhibition reporter; inhibition, % at 38.7 µM; actives 9.2% (n = 290,000); AID 2315; in the data active = inhibition mostly above about 28%, no sharp cut-off; inactive = mostly below about 43%; note: 0% is about no effect
Pf growth 96h = P. falciparum growth inhibition at 96 hour, primary screen for plastid delayed-death inhibitors | P. falciparum luciferase reporter growth, 96 h | Potency, µM (top dose mostly 28.7 µM), for inactives: top-dose activity change, negative = inhibition, actives largely listed as inhibitors | actives 6.9% (n = 320,000); note: potency is the fitted concentration of half-maximal effect; % is set by controls: 0 for no effect and ±100 for the full control effect
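Two parasite generations (96 h, 37 C, 5% CO2) of compound exposure in infected erythrocytes (0.05% parasitemia, 2% hematocrit). Luciferase-reporter P. falciparum; decreased luminescence indicates inhibited growth, aimed at apicoplast-acting delayed death.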
An asterisk follows results filed as active; [ ] = dose if it differs, or a comment. Only some compounds are listed: those with a hit (about 21% of all), similar ones and a draw of the others. Unless noted, calls come from the whole dose curve; as a rule, active = well fitted inhibition curve with a large enough effect; inconclusive = small, poorly fitted or top-dose-only effect, or another doubt; inactive = no such curve, though single readings can be large or run the other way.

`Cc1ccc(-c2nc3ccccc3nc2-c2ccccc2)cc1` gave CHX counter 11.3, SARS PLP yeast -4.8%, NS1 inh -5.2%, Pf growth 48h 30.1%, Shiga inhibitor -5.1 and Pf growth 96h inconclusive.
O=C(CN1c2cccc3cccc(c23)S1(=O)=O)Nc1ccc(S(=O)(=O)N2CCOCC2)cc1 was read as CHX counter -1.4, SARS PLP yeast 20.4%, NS1 inh inconclusive, Pf growth 48h inconclusive, Shiga inhibitor 17.3 and Pf growth 96h 13.1µM*.
CN(Cc1cccc2cnccc12)C(=O)CCc1nnc(CCc2ccccc2)o1 was read as CHX counter 36.6*, SARS PLP yeast -0.4%, NS1 inh 3.5%, Pf growth 48h inconclusive, Shiga inhibitor 47.2* and Pf growth 96h inconclusive.
COc1ccc(-c2noc(N3CCC(C(=O)Nc4ccccc4F)CC3)n2)cc1 was read as CHX counter 1.5, SARS PLP yeast -5.1%, NS1 inh 7.9%, Pf growth 48h -17.3%, Shiga inhibitor 1.5 and Pf growth 96h 15.9%.
`CC(=O)NNC(=S)Nc1cccc(F)c1` gave CHX counter -3.7, SARS PLP yeast -1.1%, NS1 inh 6.7%, Pf growth 48h 65.6%, Shiga inhibitor 9.3 and Pf growth 96h 45.2%.
Screening N#C/C(=C\c1cn(-c2ccccc2)nc1-c1cccnc1)c1nnc2n1CCCCC2 returned CHX counter -4.6, SARS PLP yeast -5.2%, NS1 inh 3.6%, Shiga inhibitor -13.5 and Pf growth 96h 8.28µM*.
Screening CCOc1ccc(-n2c(N)c(-c3nc4ccccc4n3C)c3nc4ccccc4nc32)cc1 returned CHX counter -4.3, SARS PLP yeast 10.4%, NS1 inh 14.3%, Pf growth 48h 3.0%, Shiga inhibitor -4.2 and Pf growth 96h 2.94µM*.
CCOC(=O)c1c(C)[nH]c(C(=O)N/N=C/c2cccc(OC)c2)c1C was read as CHX counter 14.8*, SARS PLP yeast -0.3%, NS1 inh 5.2%, Pf growth 48h -7.4%, Shiga inhibitor active and Pf growth 96h -24.9%.
`COc1ccc(NC(C)=O)cc1S(=O)(=O)NCCc1ccccn1` gave SARS PLP yeast -2.2%, Pf growth 48h -15.4% and Pf growth 96h -2.5%.
CCCC(C)C(=O)Nc1ncc(S(=O)(=O)c2ccc([N+](=O)[O-])cc2)s1 (stereo not given) was read as CHX counter -0.6, SARS PLP yeast inconclusive, NS1 inh 6.7%, Pf growth 48h 1.65µM*, Shiga inhibitor -3.9 and Pf growth 96h inconclusive.
Screening N#Cc1ccc(CN2CCN(C(=O)c3ccc(S(=O)(=O)NCc4ccco4)cc3)CC2)cc1 returned SARS PLP yeast 2.3%, Pf growth 48h inconclusive and Pf growth 96h 3.7µM*.
`Cc1ccc2c(CN3CCN(Cc4ccc5c(c4)OCO5)CC3)cc(=O)oc2c1C` gave CHX counter 2.9, SARS PLP yeast 1.3%, NS1 inh -7.5%, Pf growth 48h -5.5%, Shiga inhibitor -7.2 and Pf growth 96h -11.8%.
Cc1ccc(N2C(N)=C(C#N)C(c3cccnc3)C3=C2CCCC3=O)cc1 (stereo not given) was read as CHX counter 9.6, SARS PLP yeast -5.4%, NS1 inh -4.0%, Pf growth 48h inconclusive, Shiga inhibitor -15.9 and Pf growth 96h inconclusive.
`C=CCN1C(=O)c2ccccc2Sc2ccc(C(=O)NC(C)C)cc21` gave CHX counter 0.9, SARS PLP yeast -1.1%, NS1 inh -0.2%, Pf growth 48h -17.1%, Shiga inhibitor -1.0 and Pf growth 96h -9.8%.
Screening c1ccc([C@H](CCN2CCCC2)c2ccccn2)cc1 returned NS1 inh 1.1%.
`CC(=O)Nc1ccc(C(=O)CSc2nccc(=O)[nH]2)cc1` gave CHX counter 1.9, SARS PLP yeast 6.3%, Pf growth 48h 38.3%, Shiga inhibitor -6.3 and Pf growth 96h 20.5%.
Screening Cc1ccc(NC(=O)CN(C)C(=O)Cn2cc(C(F)(F)F)cc(Cl)c2=O)cc1 returned CHX counter 5.7, SARS PLP yeast 16.2%, NS1 inh 7.8%, Pf growth 48h 10.0%, Shiga inhibitor -6.1 and Pf growth 96h 0.0%.
For COc1ccc(C2CC2C(=O)c2ccccn2)cc1 (stereo not given) the results were CHX counter 41.1*, SARS PLP yeast -4.8%, Pf growth 48h 127.2%, Shiga inhibitor 45.9 and Pf growth 96h 136.9%.
Screening COc1ccccc1N1CCN(S(=O)(=O)c2cn(C)nc2C)CC1 returned CHX counter -2.7, SARS PLP yeast 5.9%, NS1 inh 15.0%, Pf growth 48h 10.2%, Shiga inhibitor -29.9 and Pf growth 96h inconclusive.
